GPR151 ag – activators of human GPR151 | hit rate 1% among 650,000 | activation, % at 11.2 µM | AID 1508602 | PathHunter beta-arrestin GPR151 cells, luminescence; in the data active = activation above about 4.9%
Target sequence (Q8TDV0 whole entry, looked up): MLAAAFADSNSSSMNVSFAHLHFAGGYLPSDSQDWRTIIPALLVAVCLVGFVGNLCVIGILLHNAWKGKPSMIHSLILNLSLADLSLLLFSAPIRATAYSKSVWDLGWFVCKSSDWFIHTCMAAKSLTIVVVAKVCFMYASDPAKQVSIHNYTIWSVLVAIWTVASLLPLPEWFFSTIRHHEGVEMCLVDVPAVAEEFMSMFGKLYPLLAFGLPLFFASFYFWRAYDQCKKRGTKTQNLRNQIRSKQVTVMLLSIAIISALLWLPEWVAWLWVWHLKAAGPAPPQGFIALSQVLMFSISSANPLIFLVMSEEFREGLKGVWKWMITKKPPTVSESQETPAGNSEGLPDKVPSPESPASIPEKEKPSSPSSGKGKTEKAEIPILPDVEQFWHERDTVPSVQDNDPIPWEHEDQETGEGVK
MITF primary – inhibitors of human MITF; O75030; AlphaScreen MITF homodimerization, bead proximity signal; inhibition, % at 2.6 µM; hit rate 0.91% among 650,000; AID 1259374; in the data active = inhibition above about 50%
FBW7 act – activators of human E3 ligase FBW7. normalized activity (activation), % at 26.1 µM. AlphaScreen FBW7–phospho-cyclin E peptide binding, activator screen. hit rate 0.13% among 650,000; in the data active = normalized activity above about 1.9%;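 also: purified mutant Fbw7 with reduced substrate affinity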
TEAD-YAP block – TEAD-YAP interaction inhibition; hit rate 1.4% among 640,000; AID 1259422; inhibition, % at 9.12 µM; HEK-TIYL cells, TEAD-Gal4/YAP UAS-luciferase luminescence; in the data active = inhibition above about 32%
Each line names hits and unclear results; the compound was inactive in the other large screens. Only some compounds are listed: those with a hit (about 3.4% of all), similar ones and a draw of the others.

COCCCn1c(C)cn2c3c(=O)n(Cc4cccc(C)c4)c(=O)n(C)c3nc12	none
COc1ccc(OC)c(CN2CCN(c3ccccn3)CC2)c1	none
CCC(=O)Nc1ccc2nn(-c3ccccc3)nc2c1	TEAD-YAP block 37
COc1cc(/C=C2/NC(=O)N(Cc3ccc(Br)cc3)C2=O)cc2c1OCO2	TEAD-YAP block 60
CN1C(=O)C(=C/C=C/c2ccco2)C(=O)N(C)C1=S	MITF primary 76.8
COc1ccccc1NC(=O)Cc1noc(CSc2nnc(-c3ccccc3)o2)n1	FBW7 act 4.5
Cn1cnnc1-c1ccc(Nc2ncc(F)c(-c3cc(F)cc(N4CCOCC4)c3)n2)cc1	TEAD-YAP block 71.8
Cc1ccc(C(=O)N/C(=C\c2ccc3c(c2)OCO3)C(=O)Nc2ccccc2)cc1C	none
OCc1ccc(-c2cnc3ccc(NCc4cccs4)nn23)cc1	TEAD-YAP block 35
CCCNc1ccnc2c(-c3cccc(C(=O)O)c3)cnn12	TEAD-YAP block 103
CCOC(=O)N1CCN(C(=S)NC(=O)c2cccnc2)CC1	none
COc1ccc2nc(NCCCNC(=O)Nc3ccc(F)cc3F)c(C#N)cc2c1	none
O=C(Nc1cccc(O)c1)c1cc(-c2ccc(Br)cc2)on1	TEAD-YAP block 74
N#C/C(=C\c1ccc(O)c(O)c1)c1nc(-c2ccc3c(c2)OCO3)cs1	MITF primary 58.0
COc1ccc(CN2CCNC(=O)C2CC(=O)NC2C3CC4CC(C3)CC2C4)cc1OC (centres undefined)	none
CCC1Sc2ccccc2N(CC(=O)NCCc2ccc(OC)c(OC)c2)C1=O (centres undefined)	none
CC1CCCCN1S(=O)(=O)c1ccc(C(=O)Nc2nc3c(s2)CSc2ccccc2-3)cc1 (centres undefined)	none
CCOC(=O)c1sc(N)c(C(=O)Nc2ccccc2OC)c1C	TEAD-YAP block 54.3
c1ccc(Cn2nnnc2-c2ccc(Nc3nccc(-c4cccc(N5CCOCC5)c4)n3)cc2)cc1	FBW7 act 2.0
Cc1nc(C)n(-c2ccc(Nc3ncc(F)c(-c4cc(F)cc(N5CCOCC5)c4)n3)cc2)n1	none
COC(=O)c1ccc2c(c1)N(Cc1ccc(Cl)cc1)C(=O)C(C)O2 (centres undefined)	none
O=c1oc2ccc(Cl)cc2c(=O)n1-c1cccc([N+](=O)[O-])c1	TEAD-YAP block 75
O=C(Nc1ccc2c(c1)C(=O)NCCO2)c1cccc(Cl)c1	none
Cc1ccc(/C=C2/SC(=O)N(CO)C2=O)cc1	none
CC(C)(C)OC(=O)N/N=C/c1ccc(Br)cc1	none
COc1ccc(/C=C/C(=O)Nc2ccc3c(c2)OCO3)cc1S(=O)(=O)N1CCCCC1	none
O=C(COc1cccc2ccc(N3CCOCC3)nc12)Nc1cccc(F)c1	TEAD-YAP block 33.9
Cc1cc(C)cc(NC(=O)CC(C)(C)C)c1	none
CC1(C)OC(=O)C(=C/C=C/c2ccco2)C(=O)O1	MITF primary 71.5
N#Cc1cc(Nc2ccccc2Cl)c([N+](=O)[O-])cc1C#N	TEAD-YAP block 74
COC(=O)c1ccc(CSc2nc3ccncc3[nH]2)cc1	TEAD-YAP block 92
NC(=O)c1sc2nc3c(c(-c4ccco4)c2c1N)CCCCC3	TEAD-YAP block 40
Cc1ccc(C(=O)N/N=C/c2cc(Br)ccc2O)cn1	MITF primary 84, TEAD-YAP block 50
N#Cc1ccc(NC(=O)COC(=O)c2ccc(-c3ccccc3)cc2)cc1	none
CCOC(=O)C1=C(C)N=c2s/c(=C\c3ccc(C(C)C)cc3)c(=O)n2C1c1ccc(C(C)C)cc1 (centres undefined)	none
CC1CCCCC1NC(=O)CNc1cc([N+](=O)[O-])ccc1NCCO (centres undefined)	none
c1cnc(Nc2nc(Nc3ccc4c(c3)OCO4)c3ncn(-c4ccsc4)c3n2)cn1	none
COc1ccc(/C(C)=N\NC(=O)c2ccccc2O)c(OC)c1	TEAD-YAP block 85.2
CC[C@H]1CN2CCc3cc(OC)c(OC)cc3C2C[C@@H]1CC1NCCc2cc(OC)c(OC)cc21 (some centres undefined)	TEAD-YAP block 95
CCc1nnc(NS(=O)(=O)c2ccc(NC(=O)c3ccc(OC)cc3)cc2)s1	none
CCOC(=O)c1c(C)n(-c2ccccc2)c2ccc(OC(=O)c3ccc(Cl)c([N+](=O)[O-])c3)cc12	none
COc1ccc(OCc2cccc(C(=O)O)c2)cc1	TEAD-YAP block 93
CCN(CC)CCNc1cc(C)nc2c1C(=O)C(=O)C=C2N1CCCCC1	TEAD-YAP block 94.3
CCC(=O)Nc1ccc(C2=NNC(=Nc3ccc(C)cc3)SC2)cc1	none
COCCN1C(=O)/C(=C/c2ccccc2OC)SC1=S	none
Cc1ccc(/C=C/C(=O)n2nc(C)cc2C)cc1	none
NS(=O)(=O)c1ccc(NC(=S)NC2CCN(Cc3ccccc3)CC2)cc1	none
O=C1c2ccccc2C(=O)N1CC1c2ccccc2CCN1S(=O)(=O)c1ccc([N+](=O)[O-])cc1 (centres undefined)	none
COc1ccc(CC(=O)Nc2cccc(-c3ccc(N4CCOCC4)nn3)c2)cc1OC	TEAD-YAP block 34
CC(C)c1ccc(/C=C2\C(=O)ON=C2c2ccccc2)cc1	MITF primary 57
COc1ccc(-c2nc3cc(NC(=S)NC(=O)c4ccco4)ccc3o2)cc1OC	none
O=C(O)c1cccc(COc2ccc(I)cc2)c1	TEAD-YAP block 65
Cc1c(NS(=O)(=O)c2ccccc2)cc(Br)c(O)c1C	none
O=C(c1ccco1)N1N=C(c2ccco2)CC1c1ccc(Cl)cc1 (centres undefined)	none
CCc1ccc(N(CC(=O)OC)S(C)(=O)=O)cc1	none
Cc1cnc2c(c1NCCCN(C)C)c(=O)n(C)c(=O)n2C	TEAD-YAP block 36.5
CCOc1cccc(/C=C2\NC(=S)N(C)C2=O)c1O	FBW7 act 2.4
CCCNC(=O)c1ccc2nc(N3CCN(Cc4ccc5c(c4)OCO5)CC3)sc2c1	none
CC(=O)Nc1ccnn1C1CCN(Cc2cnc(-c3ccccc3)s2)CC1	TEAD-YAP block 67
COc1cc(Nc2nc(-c3ccc(C(N)=O)cc3)nc3c2ncn3C(C)C)cc(OC)c1OC	TEAD-YAP block 41
Cc1ccc(/C=C2\SC(=S)N(CCCC(=O)O)C2=O)cc1	TEAD-YAP block 92
CCOc1cc(-c2nc3cnccn3c2NCCOC)ccc1O	FBW7 act 6.3
COc1ccc(Cn2c(-c3nonc3N)nc3ccccc32)cc1	none
CCN(C1=NC2CS(=O)(=O)CC2S1)c1ccc(C)c(C)c1 (centres undefined)	none
Cc1nc2ccc3nc(NC(=O)c4ccco4)sc3c2s1	FBW7 act 26
COc1ccc(N(/C=C2\Sc3ccccc3C2=O)C(C)=O)cc1	TEAD-YAP block 51
COc1cc(Nc2nc(NC3CCC(O)CC3)nc3c2ncn3-c2ccsc2)cc(OC)c1OC (centres undefined)	TEAD-YAP block 68
O=C(Nc1ccc2nn(-c3ccccc3)nc2c1)C(F)(F)F	none
CC(=O)NC(c1ccc2c(c1)OCO2)c1cc(Cl)c2cccnc2c1O (centres undefined)	TEAD-YAP block 70.6
COC(=O)c1ccc(-n2c(-c3ccc(F)cc3)nc(=S)c3c2CCCC3)cc1	none
NCCCC[C@@H]1NC(=O)[C@@H]2C[C@H](NCc3sc4ccccc4c3Cl)CN2C1=O	TEAD-YAP block 33.5
O=C(Nc1ccc(F)cc1Cl)c1noc2c1COc1ccccc1-2	none
O=C(COc1ccc(Cl)cc1)Nc1cccc(NC(=O)c2ccco2)c1	TEAD-YAP block 47.1
c1ccc2c(-c3cc(NC4CC4)ncn3)csc2c1	TEAD-YAP block 35

Bioassay records as filed in PubChem.
